Tested on: LIMK1
Conditions: concentration: 1 μM, replicates: in singlicate; n = 1
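Further: KINOMEscan kinase panel screen.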

| Structure (SMILES) | %Inh |
| --- | --- |
| CCc1nc(-c2cccc(C)c2)c(-c2ccnc(NCc3ccccc3)c2)s1 | 0% |
| O=c1cc(N2CCOCC2)nc2n(Cc3cccc4ccccc34)ccn12 [GSK2333389] | 0% |
| CN1c2ccc(NCc3ccc(F)cc3)cc2-c2c(cnn2C)S1(=O)=O | 0% |
| NCCNS(=O)(=O)c1ccc(-c2ccnc3[nH]ccc23)cc1 [GSK977617] | 0% |
| Cc1ccc(NC(=O)c2ccnc(N3CCN(C)CC3)c2)cc1-c1ccc(C(=O)NCC2CC2)cc1 [GW775604] | 0% |
| Cc1ccc(C(=O)NCC(N)=O)cc1-n1c(C)cc(OCc2ccc(F)cc2F)c(Br)c1=O | 16% |
| COCCNC(=O)c1ccc(-c2cc(C(=O)NC3CC3)cc(F)c2C)cc1 [GW868318] | 16% |
| COc1ccc(Nc2ncc(C#N)c(Nc3ccccc3C(N)=O)n2)cc1N1CCN(C)CC1.Cl [GSK1558669] | 85% |
| COc1ccc(S(=O)(=O)NC2CCN(c3cc(C)nc(Nc4cccc(C#N)c4)n3)CC2)cc1.O=C(O)C(F)(F)F [GSK1653539] | 0% |
| COc1ccc(Nc2nccc(N3CCC(NC(=O)Nc4cc(C)ccc4C)C3)n2)cc1 (stereo not drawn) [GSK1379741] | 0% |
| CC(C)(C)n1cnc2c(N)ncnc21 [SKF-97359] | 0% |
| COc1cc2ncn(-c3cc(OCc4sccc4Cl)c(C(N)=O)s3)c2cc1OC [GSK448459] | 4% |
| COC(=O)Nc1nc2cc(Oc3ccc(NC(=O)Nc4cc(F)ccc4F)cc3)ccc2[nH]1.Cl [GW701424] | 0% |
| Cc1c2ccc(N(C)c3ccnc(Nc4cccc(S(N)(=O)=O)c4)n3)cc2nn1Cc1ccccc1.Cl.Cl [GW787226] | 89% |
| O=C(NCCNc1ccnc(Nc2ccc(F)cc2)n1)c1cc2ccccc2s1 [GSK1379874] | 0% |
| CCn1cnc2c(N)ncnc21 [GW345098] | 26% |
| O=C1Cc2cc(Nc3nc(NCc4cccc(S(=O)(=O)C(F)(F)F)c4)ncc3C(F)(F)F)ccc2N1 | 1% |
| Cl.Oc1cccc(Nc2ccnc3cc(-c4ccncc4)ccc23)c1 [GW494601] | 0% |

| Structure (SMILES) | %Inh |
| --- | --- |
| Cn1cc(-c2ccc3c(c2)CCN3C(=O)Cc2ccccc2Cl)c2c(N)ncnc21 [GSK2608885] | 32% |
| NS(=O)(=O)CCc1cccc(Nc2nccc(-c3c(-c4cccc(NC(=O)c5c(F)cccc5F)c4)nn4ccccc34)n2)c1 [GSK336735] | 67% |
| O=c1cc(N2CCOCC2)nc2n(Cc3cccc(Cl)c3Cl)c(C3CC3)nn12 [GSK2358994] | 9% |
| COc1ccc(COc2cc(-n3cnc4ccccc43)sc2C(N)=O)cc1 [GSK1024304] | 10% |
| c1ccc(-c2n[nH]cc2-c2ccnc3ccccc23)nc1 [GW271431] | 21% |
| CN(C1=C(c2ccccc2)C(=O)NC1=O)c1ccccc1 [SB-334860] | 15% |
| COc1ccc(CNC(=O)NC2CCN(c3ccnc(Nc4ccc(OC)cc4)n3)C2)cc1 (stereo not drawn) [GSK1379727] | 0% |
| COc1cc2c(cc1OC[C@@H](O)CO)ncc1c3ccc(C#N)cc3[nH]c21 | 0% |
| c1ccc(-c2cc(-c3c[nH]nc3-c3ccccn3)ccn2)cc1 [GW576604] | 0% |
| Cc1cccc(-c2nc(-c3ccc(S(C)(=O)=O)cc3)sc2-c2ccncc2)c1 | 0% |
| Cc1cccc(Cn2ccn3c(=O)cc(N4CCOCC4)nc23)c1 [GSK2297542] | 2% |
| Fc1ccc(-c2nn3c(OCC(F)(F)F)cccc3c2-c2ccncc2)cc1 [GW514784] | 0% |
| N#Cc1c(N2CCOCC2)sc(-c2ccn[nH]2)c1-c1ccc(Cl)cc1 | 6% |
| COc1cc2c(cc1OCCN1CCN(C)CC1)ncc1c3ccc(C#N)cc3[nH]c21 | 0% |
| CC(=O)Nc1ccc(COc2ccc(Nc3ccnc4cc(-c5ccccn5)ccc34)cc2)cc1.Cl [GW440148] | 0% |
| [2H]C([2H])(c1cccc(C(F)(F)F)c1C)n1ccn2c(=O)nc(N3CCOCC3)cc12 [GSK2336394] | 15% |
| COc1ccc(Nc2nccc(N3CCC(NC(=O)Nc4cccc(C(C)=O)c4)C3)n2)cc1 (stereo not drawn) [GSK1379731] | 1% |

Tested on: LIMK2
Conditions: concentration: 1 μM, replicates: in singlicate; n = 1

| Structure (SMILES) | %Inh |
| --- | --- |
| CCc1nc(-c2cccc(C)c2)c(-c2ccnc(NCc3ccccc3)c2)s1 | 0% |
| O=c1cc(N2CCOCC2)nc2n(Cc3cccc4ccccc34)ccn12 [GSK2333389] | 0% |
| CN1c2ccc(NCc3ccc(F)cc3)cc2-c2c(cnn2C)S1(=O)=O | 0% |
| Cc1ccc(NC(=O)c2ccnc(N3CCN(C)CC3)c2)cc1-c1ccc(C(=O)NCC2CC2)cc1 [GW775604] | 0% |
| Cc1ccc(C(=O)NCC(N)=O)cc1-n1c(C)cc(OCc2ccc(F)cc2F)c(Br)c1=O | 0% |
| COCCNC(=O)c1ccc(-c2cc(C(=O)NC3CC3)cc(F)c2C)cc1 [GW868318] | 3% |
| COc1ccc(Nc2ncc(C#N)c(Nc3ccccc3C(N)=O)n2)cc1N1CCN(C)CC1.Cl [GSK1558669] | 93.4% |
| COc1ccc(S(=O)(=O)NC2CCN(c3cc(C)nc(Nc4cccc(C#N)c4)n3)CC2)cc1.O=C(O)C(F)(F)F [GSK1653539] | 7% |
| COc1ccc(Nc2nccc(N3CCC(NC(=O)Nc4cc(C)ccc4C)C3)n2)cc1 (stereo not drawn) [GSK1379741] | 0% |
| CC(C)(C)n1cnc2c(N)ncnc21 [SKF-97359] | 0% |
| COc1cc2ncn(-c3cc(OCc4sccc4Cl)c(C(N)=O)s3)c2cc1OC [GSK448459] | 0% |
| COC(=O)Nc1nc2cc(Oc3ccc(NC(=O)Nc4cc(F)ccc4F)cc3)ccc2[nH]1.Cl [GW701424] | 0% |
| Cc1c2ccc(N(C)c3ccnc(Nc4cccc(S(N)(=O)=O)c4)n3)cc2nn1Cc1ccccc1.Cl.Cl [GW787226] | 73% |
| O=C(NCCNc1ccnc(Nc2ccc(F)cc2)n1)c1cc2ccccc2s1 [GSK1379874] | 25% |
| CCn1cnc2c(N)ncnc21 [GW345098] | 27% |
| O=C1Cc2cc(Nc3nc(NCc4cccc(S(=O)(=O)C(F)(F)F)c4)ncc3C(F)(F)F)ccc2N1 | 9% |
| Cl.Oc1cccc(Nc2ccnc3cc(-c4ccncc4)ccc23)c1 [GW494601] | 6% |

| Structure (SMILES) | %Inh |
| --- | --- |
| Cn1cc(-c2ccc3c(c2)CCN3C(=O)Cc2ccccc2Cl)c2c(N)ncnc21 [GSK2608885] | 6% |
| NS(=O)(=O)CCc1cccc(Nc2nccc(-c3c(-c4cccc(NC(=O)c5c(F)cccc5F)c4)nn4ccccc34)n2)c1 [GSK336735] | 9% |
| O=c1cc(N2CCOCC2)nc2n(Cc3cccc(Cl)c3Cl)c(C3CC3)nn12 [GSK2358994] | 8% |
| COc1ccc(COc2cc(-n3cnc4ccccc43)sc2C(N)=O)cc1 [GSK1024304] | 7% |
| c1ccc(-c2n[nH]cc2-c2ccnc3ccccc23)nc1 [GW271431] | 30% |
| CN(C1=C(c2ccccc2)C(=O)NC1=O)c1ccccc1 [SB-334860] | 20% |
| COc1ccc(CNC(=O)NC2CCN(c3ccnc(Nc4ccc(OC)cc4)n3)C2)cc1 (stereo not drawn) [GSK1379727] | 0% |
| COc1cc2c(cc1OC[C@@H](O)CO)ncc1c3ccc(C#N)cc3[nH]c21 | 0% |
| c1ccc(-c2cc(-c3c[nH]nc3-c3ccccn3)ccn2)cc1 [GW576604] | 0% |
| Cc1cccc(-c2nc(-c3ccc(S(C)(=O)=O)cc3)sc2-c2ccncc2)c1 | 1% |
| Cc1cccc(Cn2ccn3c(=O)cc(N4CCOCC4)nc23)c1 [GSK2297542] | 10% |
| Fc1ccc(-c2nn3c(OCC(F)(F)F)cccc3c2-c2ccncc2)cc1 [GW514784] | 0% |
| N#Cc1c(N2CCOCC2)sc(-c2ccn[nH]2)c1-c1ccc(Cl)cc1 | 0% |
| COc1cc2c(cc1OCCN1CCN(C)CC1)ncc1c3ccc(C#N)cc3[nH]c21 | 0% |
| CC(=O)Nc1ccc(COc2ccc(Nc3ccnc4cc(-c5ccccn5)ccc34)cc2)cc1.Cl [GW440148] | 0% |
| [2H]C([2H])(c1cccc(C(F)(F)F)c1C)n1ccn2c(=O)nc(N3CCOCC3)cc12 [GSK2336394] | 0% |
| COc1ccc(Nc2nccc(N3CCC(NC(=O)Nc4cccc(C(C)=O)c4)C3)n2)cc1 (stereo not drawn) [GSK1379731] | 0% |
